# Results filed as inconclusive are left out. Activity calls are given as the source filed them. Calls follow the shape of the dose curve; as a rule, active = well fitted curve in the direction sought with a large enough effect; inconclusive = small, poorly fitted or top-dose-only effect, or another doubt; inactive = no such curve, though single readings can be large; an effect the other way counts as inactive or inconclusive.
# Tested on: not listed separately
# Experiment: qHTS to identify inhibitors of the type 1 interferon - major histocompatibility complex class I in skeletal muscle: primary screen against the NCATS Mechanism Interrogation Plate v5.0 (MIPE) Libary (AID 1347411);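 also: plate controls were vehicle for no effect and reference inhibitor for full effect; nearly all actives have a fitted effect of over 65% in size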
# Conditions: iHSKM cells + IFN-b, HiBiT-tagged MHC-I luminescence, 24 h; series mostly up to 45.8 µM; activity change, negative = inhibition: at the top concentration
# Procedure, shortened: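 Immortalized human C25cl48 myoblasts with HiBit knocked into endogenous HLA-B*08:01 were stimulated with 4.0 ng/ml IFN-beta and exposed to compounds (11-point 1:3 titration, top 46 uM final) for 24 hrs at 37 C; HiBiT lytic luminescence measured.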
row,SMILES,"activity change, negative = inhibition"
1,COc1cc([C@@H](CC(=O)O)c2ccc(C)c(CN3C[C@@H](C)Oc4ccccc4S3(=O)=O)c2)cc2nnn(C)c12,-0.985% (inactive)
2,O=C(NNc1ccccc1)c1ccncc1,-6.19% (inactive)
3,CCN(CCCOc1ccc2c(Nc3cc(CC(=O)Nc4cccc(F)c4)[nH]n3)ncnc2c1)CCOP(=O)(O)O,5.24% (inactive)
4,Cn1nccc1Nc1nccc(-c2ccn([C@H](CO)c3ccc(Cl)c(F)c3)c(=O)c2)n1,-26.9% (inactive)
5,Nc1ncnc2c1ncn2[C@@H]1O[C@H](CO)C[C@H]1O,1.2% (inactive)

# Molecular target: Calcium and integrin-binding protein 1 (Homo sapiens) (UniProt Q99828)
# Sequence (Q99828 whole entry, looked up): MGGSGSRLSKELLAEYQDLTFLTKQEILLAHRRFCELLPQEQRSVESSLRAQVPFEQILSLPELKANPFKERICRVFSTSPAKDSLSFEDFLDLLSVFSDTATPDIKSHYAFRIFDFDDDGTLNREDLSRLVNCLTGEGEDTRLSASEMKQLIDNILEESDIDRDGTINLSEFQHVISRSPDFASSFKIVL
# Experiment: Primary qHTS for Identification of Calcium Integrin Binding Protein 1 (CIB1) Competitor (AID 1508620);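 also: GST tagged CIB1 binding a fluorescein labelled alphaIIb integrin peptide tracer; top concentration of the series differs between compounds; % is scaled to controls: 0 for no effect and ±100 for the full control effect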
# Conditions: CIB1-GST / FITC-alphaIIb peptide fluorescence polarization; series mostly up to 114 µM; activity change, negative = inhibition: at the top concentration
# Procedure, shortened: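 CIB1-GST (1 uM final) and compound incubated 15 min at room temperature before adding FITC-alphaIIb peptide tracer (100 nM final). Competition for binding read by fluorescence polarization (ex 480, em 540) after another 15 min at room temperature.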
row,SMILES,"activity change, negative = inhibition"
1,COc1cc([C@@H](CC(=O)O)c2ccc(C)c(CN3C[C@@H](C)Oc4ccccc4S3(=O)=O)c2)cc2nnn(C)c12,-2.59% [at 57.7 µM] (inactive)
2,CCCCn1ccc(N2CCC(c3ccccc3)CC2)c(Cl)c1=O,5% (inactive)
3,O=C(NNc1ccccc1)c1ccncc1,-0.595% (inactive)
4,COc1ccccc1NC(=O)Nc1ccc2ccccc2c1,-2.03% (inactive)
5,C[C@@H]1COCCN1c1cc(C2(S(C)(=N)=O)CC2)nc(-c2ccnc3[nH]ccc23)n1 (some centres not stated),7.12% [at 57.7 µM] (inactive)
6,CC1OC2OC3C(OCC(O)C3O)OC(=O)C34CCC(C)(C)CC3C3=CCC5C6(C)CC(O)C(OC7OC(CO)C(O)C(O)C7OC7OCC(OC(=O)CC(C)(O)CC(=O)OC1C(OC1OCC(O)C(O)C1O)C2O)C(O)C7O)C(C)(CO)C6CCC5(C)C3(C)CC4O (configuration not stated),-9.3% [at 57.7 µM] (inactive)
7,COc1cc(O)c(C(=O)CCc2ccc(O)cc2)c(O[C@@H]2O[C@H](CO)[C@@H](O)[C@H](O)[C@H]2O)c1,-2.36% [at 57.7 µM] (inactive)
8,CCOC(=O)c1cnn(-c2ccc(NC(=O)C(Cl)=C(Cl)Cl)cc2)c1C(F)(F)F,-17.4% (inactive)
9,COc1ccc(Cl)cc1[C@@]1(F)C(=O)Nc2cc(C(F)(F)F)ccc21,-8.39% (inactive)
10,CN(CCCNC(=O)c1ccc2nc3c(c(Cl)c2c1)CCCC3)Cc1ccccc1,-1.61% (inactive)
11,Cc1ccc2c(Nc3ccc(Cl)cc3)nccc2c1Nc1ncccc1-c1ncnc2nc[nH]c12,-5.15% (inactive)
12,CCN(CC)c1ccc(C(=C2C=CC(=[N+](CC)CC)C=C2)c2cc(S(=O)(=O)O)ccc2S(=O)(=O)[O-])cc1,-3.57% (inactive)
13,O=C(Nc1ccc(F)cc1)N1CCc2ccccc2C1c1ccc(C(F)(F)F)cc1 (configuration not stated),5.12% (inactive)
14,CC(C)(C)c1ccc(-c2nc3ccccc3[nH]2)cc1,0.0882% [at 57.7 µM] (inactive)
15,C=C(C)C(=O)OC1[C@@H]2C(=C)C(=O)O[C@@H]2C[C@@H](C)[C@@H]2C=CC(=O)[C@@]12C (some centres not stated),3.58% [at 57.7 µM] (inactive)
16,COc1ccccc1-c1cc(Nc2cccc(CS(N)(=O)=O)c2)ncn1,-6.24% (inactive)
17,CC1CCC2C(=CCC(O)C2(C)C)C1(C)Cc1c(O)cc(CO)c(C=O)c1O (configuration not stated),-1.71% [at 57.7 µM] (inactive)
18,CC1(C)CC23[C@@H]4CC(=O)[C@@H]2COC(=O)[C@@H]3CC[C@H]41,4.26% (inactive)
19,CCN1CCN(Cc2ccc(-c3cc4c(NC(C)c5ccccc5)ncnc4[nH]3)cc2)CC1 (configuration not stated),8.06% (inactive)

row,SMILES,"activity change, negative = inhibition"
1,CN1CCN(C(=O)c2ccc(Nc3nccc(-c4cccs4)n3)cc2Cl)CC1,-0.0476% (inactive)
2,CC(C)[C@@H](C)/C=C/[C@@H](C)[C@H]1CC[C@H]2C3=CC=C4C[C@@H](O)CC[C@]4(C)C3=CC[C@]12C,-8.86% (inactive)
3,OCC(Cc1ccccc1)Nc1nc(Oc2ccc3c(c2)CCC3)nc2c1ncn2Cc1ccc(-c2ccccc2)cc1 (configuration not stated),3.71% (inactive)
4,Cc1[nH]c(/C=C2\C(=O)Nc3ccc(F)cc32)c(C)c1C(=O)NC[C@H](O)CN1CCOCC1,40.6% (inactive)
5,CCN(CCCOc1ccc2c(Nc3cc(CC(=O)Nc4cccc(F)c4)[nH]n3)ncnc2c1)CCOP(=O)(O)O,1.49% (inactive)
6,O=C1c2c(O[C@@H]3O[C@H](CO)[C@@H](O)[C@H](O)[C@H]3O)cc(O)cc2OC1(O)Cc1ccc(O)cc1 (some centres not stated),-2.31% [at 57.7 µM] (inactive)
7,CCCCn1c(-c2ccccc2)nc(-c2ccccc2)c1CN(Cc1ccc2c(c1)OCO2)Cc1ccc2c(c1)OCO2,-1.81% (inactive)
8,Cc1ccc(C2(COC(=O)C(C)C)CO2)c(OC(=O)C(C)C)c1 (configuration not stated),1.38% [at 57.7 µM] (inactive)
9,CCC(C)n1cc(C)c2c(C(=O)NCc3c(C)cc(C)[nH]c3=O)cc(-c3ccc(N4CCNCC4)nc3)cc21 (configuration not stated),-0.242% (inactive)
10,Cn1nccc1Nc1nccc(-c2ccn([C@H](CO)c3ccc(Cl)c(F)c3)c(=O)c2)n1,-9.42% (inactive)
11,COc1cc2ncnc(Oc3cccc(NC(=O)Nc4cc(C(C)(C)C(F)(F)F)on4)c3)c2cc1OC,-6.28% (inactive)
12,CC1(C)CC[C@]2(C(=O)OC3OC(CO)C(O)C(O)C3O)CC[C@]3(C)C(=CCC4[C@@]5(C)CC[C@H](OC6OC(C(=O)O)C(O)C(O)C6O)C(CO)(CO)C5CC[C@]43C)[C@@H]2C1 (some centres not stated),-0.177% [at 30.2 µM] (inactive)
13,Nc1ncnc2c1ncn2[C@@H]1O[C@H](CO)C[C@H]1O,-2.99% (inactive)
14,O=[N+]([O-])c1ccc(-[n+]2nc(-c3ccccc3)nn2-c2ccc(I)cc2)cc1,-3.24% (inactive)
15,O=C(NC(NC(=S)Nc1ccc(F)c([N+](=O)[O-])c1)C(Cl)(Cl)Cl)C(c1ccccc1)c1ccccc1 (configuration not stated),-2.42% [at 30.2 µM] (inactive)
16,Cc1ccc(C(=O)N2CCN(c3ccc([N+](=O)[O-])cc3)CC2)cc1Cl,-0.556% (inactive)
17,CC(=O)N1c2ccc(-c3ccc(C(=O)O)cc3)cc2C(Nc2ccc(Cl)cc2)CC1C (configuration not stated),-8.73% (inactive)
18,C=C1/C(=C/C=C2\CCC[C@]3(C)[C@@H]([C@H](C)/C=C/C(=O)C4CC4)CC[C@@H]23)C[C@@H](O)C[C@@H]1O,-2.67% (inactive)
